Test [1] in a line: NCI Yeast Anticancer Drug Screen. Data for the rad50 strain (AID 155).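 Further: 0% = growth of vehicle-only cultures of the same strain.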 Particulars: S. cerevisiae rad50 strain growth inhibition, stronger effect = higher value. Put shortly:
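DNA repair mutant yeast, compound exposure, growth read-out; inhibition is taken relative to vehicle.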

The nature of test [2]: NCI Yeast Anticancer Drug Screen. Data for the mec2-1 strain (AID 157). Particulars: S. cerevisiae mec2-1 strain, stronger effect = higher value. The procedure, abridged: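 Vehicle-treated cultures served as reference for growth inhibition of compound-exposed mec2-1 yeast.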
A short description of test [3]: NCI Yeast Anticancer Drug Screen. Data for the sgs1 mgt1 strain (AID 161).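 Further: 0% = growth of cultures given vehicle only.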 Particulars: S. cerevisiae sgs1 mgt1 strain, stronger effect = higher value. The procedure, abridged: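 Inhibition of yeast growth, normalised to vehicle-treated controls, is reported for a strain bearing genetic alterations in DNA damage repair.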
Test [4] can be described thus: NCI Yeast Anticancer Drug Screen. Data for the cln2 rad14 strain (AID 165).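 Further: 0% = growth equal to vehicle treated cultures.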 Particulars: S. cerevisiae cln2 rad14 strain, stronger effect = higher value. Put shortly:
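Each compound was tested on cln2 rad14 yeast. Inhibition of growth was calculated against vehicle-exposed controls.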

Test [5] can be described thus: NCI Yeast Anticancer Drug Screen. Data for the bub3 strain (AID 167). Particulars: S. cerevisiae bub3 mutant strain, stronger effect = higher value. Put shortly: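 In this screen, a yeast mutant lacking normal mitotic checkpoint function is challenged with compound. Relative growth versus vehicle gives the inhibition value.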
Test [6] is described as follows: NCI Yeast Anticancer Drug Screen. Data for the mlh1 rad18 strain (AID 175). Particulars: S. cerevisiae mlh1 rad18 strain growth inhibition, stronger effect = higher value. The procedure, abridged: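 Vehicle-treated cultures served as the reference for growth inhibition in a yeast strain carrying DNA damage repair alterations exposed to each compound.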
Setting [7] is: at 5.0 µM (retest, dose inferred, filed as 0.5).
[8] abbreviates: at 50.0 µM (retest, dose inferred, filed as 5.0).

Compounds without any hit were thinned out: in the full panel of roughly 79,000, 15% have a hit. Unmarked numbers belong to inactive results. Calls of active or inactive are those of the source. No stated cut-off is given here; in the data, active means growth inhibition above about 70%; inactive means the rest.

Take `CC(=O)c1c2c(cc3c1CC1(C3)Cc3ccc4c(c3C1=O)CCC4)CCC2` (stereo not drawn): the growth inhibition in test [1] (setting [7]) was 3%; in test [1] (setting [8]), 1%; in test [1] (at 50.0 µM), -0.85%; in test [2] (setting [7]), 7%; in test [2] (setting [8]) it was 5%; in test [2] (at 50.0 µM), 17.2%. Further, the growth inhibition in test [3] (setting [7]) is 18%; in test [3] (setting [8]), 7%; in test [3] (at 50.0 µM) it was 5.75%; in test [4] (setting [7]), 15%; in test [4] (setting [8]) it was 16%; in test [4] (at 50.0 µM) it was 6.8%. In addition, the growth inhibition in test [5] (setting [7]) is 12%; in test [5] (setting [8]), 39%; in test [5] (at 50.0 µM), 55.2%; in test [6] (setting [7]), 7%; in test [6] (setting [8]), 6%; in test [6] (at 50.0 µM), 36.4%.

As to `COc1ccc(-n2c(=O)c3[nH]c(=S)[nH]c3n(-c3ccc(OC)cc3)c2=S)cc1`, the growth inhibition in test [1] (setting [7]) was 21%; in test [1] (setting [8]) it was 25%; in test [1] (at 50.0 µM), 25.5%; in test [2] (setting [7]) it was 1%; in test [2] (setting [8]), 16%; in test [2] (at 50.0 µM), 44%. Further, the growth inhibition in test [3] (setting [7]) was 7%; in test [3] (setting [8]), 23%; in test [3] (at 50.0 µM), -47.7%; in test [4] (setting [7]), 3%; in test [4] (setting [8]), 25%; in test [4] (at 50.0 µM) it was -1%. The growth inhibition in test [5] (setting [7]) is -44%; in test [5] (setting [8]), 13%; in test [5] (at 50.0 µM), -41.8%; in test [6] (setting [7]), 14%; in test [6] (setting [8]), 19%; in test [6] (at 50.0 µM), -29.9%.

On to `COc1ccc(/C=C2\CCC(CN(C)C)C2=O)cc1` (stereo not drawn), for which the growth inhibition in test [1] (setting [7]) is 19%; in test [1] (setting [8]), 89% (active); in test [1] (at 50.0 µM), 93.8% (active); in test [2] (setting [7]) it was 19%; in test [2] (setting [8]) it was 99% (active); in test [2] (at 50.0 µM), 93.3% (active). Further, the growth inhibition in test [3] (setting [7]) is 33%; in test [3] (setting [8]) it was 99% (active); in test [3] (at 50.0 µM) it was 93.2% (active); in test [4] (setting [7]) it was 27%; in test [4] (setting [8]), 48%; in test [4] (at 50.0 µM), 91.8% (active). Further, the growth inhibition in test [5] (setting [7]) was 36%; in test [5] (setting [8]) it was 99% (active); in test [5] (at 50.0 µM), 92.6% (active); in test [6] (setting [7]) it was 24%; in test [6] (setting [8]) it was 98% (active); in test [6] (at 50.0 µM) it was 88.8% (active).

`Cc1ccc(N2C(=O)C(C)SC23C(=O)Nc2ccc(Cl)cc23)cc1` (stereo not drawn): the growth inhibition in test [1] (setting [7]) was -8%; in test [1] (setting [8]), 99% (active); in test [1] (at 50.0 µM), 98.5% (active); in test [2] (setting [7]) it was 9%; in test [2] (setting [8]) it was 99% (active); in test [2] (at 50.0 µM), 98.8% (active). The growth inhibition in test [3] (setting [7]) is -3%; in test [3] (setting [8]), 98% (active); in test [3] (at 50.0 µM) it was 37.4%; in test [4] (setting [7]), 0%; in test [4] (setting [8]), 98% (active); in test [4] (at 50.0 µM) it was 97.8% (active). The growth inhibition in test [5] (setting [7]) is -8%; in test [5] (setting [8]) it was 98% (active); in test [5] (at 50.0 µM), 98.8% (active); in test [6] (setting [7]), 1%; in test [6] (setting [8]), 99% (active); in test [6] (at 50.0 µM), 89% (active).

Regarding `CC(C)CNc1cc(Cl)nc(N)n1`, the growth inhibition was -1% in test [1] (setting [7]); 0% in test [1] (setting [8]); 88% (active) in test [1] (at 50.0 µM); 4% in test [2] (setting [7]); 1% in test [2] (setting [8]); 92.3% (active) in test [2] (at 50.0 µM). In addition, the growth inhibition in test [3] (setting [7]) is 2%; in test [3] (setting [8]), -3%; in test [3] (at 50.0 µM), 89.9% (active); in test [4] (setting [7]), -2%; in test [4] (setting [8]) it was -6%; in test [4] (at 50.0 µM), 91.3% (active). For the same molecule, the growth inhibition in test [5] (setting [7]) was 1%; in test [5] (setting [8]), -2%; in test [5] (at 50.0 µM), 59%; in test [6] (setting [7]) it was -4%; in test [6] (setting [8]), -5%; in test [6] (at 50.0 µM), 95.5% (active).

As for `Cn1cc(NC(=O)c2cc(NC(=O)CCCCCCCCC(=O)Nc3cc(C(=O)Nc4cc(C(=O)NCCC(N)N)n(C)c4)n(C)c3)cn2C)cc1C(=O)NCCC(=N)N`, the growth inhibition in test [1] (setting [7]) was 83% (active); in test [1] (setting [8]) it was 98% (active); in test [1] (at 50.0 µM), 89.8% (active); in test [2] (setting [7]) it was 87% (active); in test [2] (setting [8]), 98% (active); in test [2] (at 50.0 µM), 90.8% (active). For the same molecule, the growth inhibition in test [3] (setting [7]) is 80% (active); in test [3] (setting [8]), 99% (active); in test [3] (at 50.0 µM) it was 91.5% (active); in test [4] (setting [7]) it was 45%; in test [4] (setting [8]), 95% (active); in test [4] (at 50.0 µM) it was 88% (active). For the same molecule, the growth inhibition is 86% (active) in test [5] (setting [7]); 98% (active) in test [5] (setting [8]); 91.5% (active) in test [5] (at 50.0 µM); 88% (active) in test [6] (setting [7]); 97% (active) in test [6] (setting [8]); 90% (active) in test [6] (at 50.0 µM).

The values above are taken from PubChem BioAssay (NCI).
